Several values for one entry are separate records, joined by “and”; a condition that tells them apart may be missing. Identical values can stand only once. Records with an inconclusive call do not appear. Activity calls are given as the source filed them. Unless noted, calls follow the shape of the dose curve; as a rule, active = well fitted curve in the direction sought with a large enough effect in the repeat runs; inconclusive = weak or mixed curves; inactive = no such curve, though single readings can be large; an effect the other way counts as inactive or inconclusive.
Assays:
[1] = qHTS assay to identify small molecule antagonists of the progesterone receptor (PR) signaling pathway - cell viability counter screen (AID 1346798); also: series mostly up to about 92 µM; nearly all actives have a fitted effect of over 50% in size
Summary of the method: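 CellTiter-Glo luminescence; PR-UAS-bla HEK293T, 3,000 cells/well; compound + R5020, 16 hr, 37C/5% CO2; 30 min RT before read.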

[2] = qHTS assay to identify small molecule agonists of the progesterone receptor (PR) signaling pathway - cell viability counter screen (AID 1346799; calls by dose curve; also: nearly all actives have a fitted effect of over 45% in size)
Summary of the method: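 In parallel with the beta-lactamase readout, cytotoxicity toward PR-UAS-bla HEK293T cells was measured by CellTiter-Glo luminescence following 16 hr compound incubation in 2% charcoal-stripped FBS medium.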

[3] = qHTS assay to identify small molecule antagonists of the TGF-beta/Smad signaling pathway - cell viability counter screen (AID 1346824); also: nearly all actives have a fitted effect of over 50% in size
Summary of the method: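 SBE-bla HEK 293T cells, incubated overnight, then compound plus 0.25 ng/mL TGF-beta1 (stock added) for 5 hr at 37 C. Viability was read in the same wells by CellTiter-Glo luminescence after 30 min at room temperature.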

[4] = qHTS assay to identify small molecule agonists of the TGF-beta/Smad signaling pathway - cell viability counter screen (AID 1346829); also: top concentration of the series differs between compounds; nearly all actives have a fitted effect of over 45% in size
Summary of the method: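 Cytotoxicity counter screen: CellTiter-Glo luminescence (30 min, room temperature) measured in the SBE-bla HEK 293T reporter wells after 5 hr compound treatment at 37 C and the 2 hr substrate step.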

[5] = qHTS assay to identify small molecule agonists of the TGF-beta/Smad signaling pathway (AID 1346859; active = well fitted activation curve with a large enough effect in the signal ratio in the repeat runs, not every such curve was filed as active; the % refers to the signal ratio; also: series mostly up to about 77 µM)
Summary of the method: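 After overnight seeding, SBE-bla HEK 293T cells are dosed with compounds in DMSO and kept 5 hr at 37 C, 5% CO2. LiveBLAzer-type FRET substrate is then applied for 2 hr at room temperature.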

[6] = Human pregnane X receptor (PXR) small molecule agonists, qHTS cell viability counter screen (AID 1346977); also: nearly all actives have a fitted effect of over 50% in size
Summary of the method: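 Viability counter screen: CellTiter-Fluor signal in PXR-Luc HepG2 cells, 24hr compound exposure, 37C, 5% CO2.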

[7] = Caspase-3/7 induction in HepG2 cells by small molecules, qHTS assay (AID 1346978); also: nearly all actives have a fitted effect of over 15% in size
Summary of the method: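 Wild-type HepG2 cells, 2,000/well, settled 5 hr at 37 C and 5% CO2, then compound-treated for 17 hr; caspase-3/7 activity read by luminescent Caspase-Glo 3/7 after 30 min at room temperature.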

[8] = Caspase-3/7 induction in CHO-K1 cells by small molecules, qHTS cell viability counter screen (AID 1346979); also: nearly all actives have a fitted effect of over 35% in size; also: potency is read from the fitted curve at half-maximal effect
Summary of the method: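 Viability readout by fluorescence (CellTiter-Fluor) on wild-type CHO-K1 cells exposed for 16hr at 37C and 5% CO2 to compounds delivered in DMSO; reagent incubated 1hr before reading.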

[9] = Caspase-3/7 induction in CHO-K1 cells by small molecules, qHTS assay (AID 1346980); also: nearly all actives have a fitted effect of over 15% in size
Summary of the method: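 Wild-type CHO-K1 cells exposed to compounds for 17hr at 37 C, 5% CO2. Caspase-3/7 activity then measured by Caspase-Glo 3/7 luminescence after 30min at room temperature.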

[10] = Caspase-3/7 induction in HepG2 cells by small molecules, qHTS cell viability counter screen (AID 1346981); also: nearly all actives have a fitted effect of over 30% in size; also: potency is read from the fitted curve at half-maximal effect
Summary of the method: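 Wild-type HepG2 cells (2,000/well) were allowed to settle for 5 hr at 37 C, 5% CO2, then dosed with compounds in DMSO by pin transfer. After 16 hr at 37 C, CellTiter-Fluor was added and fluorescence read 1 hr later.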

[11] = molecular target: Acetylcholinesterase (Homo sapiens) (UniProt P22303); assay: Acetylcholinesterase (AChE) small molecule antagonists: colormetric cell-based qHTS assay (AID 1347395; calls by dose curve; also: nearly all actives have a fitted effect of over 30% in size; also: potency is read from the fitted curve at half-maximal effect)
Summary of the method: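 Homogeneous whole-cell format. SH-SY5Y cells seeded overnight, dosed with compound (30 min, 37 C, 5% CO2), then given DTNB/acetylthiocholine cocktail for 90 min at 37 C; colorimetric signal.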

[12] = molecular target: Acetylcholinesterase (Homo sapiens) (UniProt P22303); assay: Acetylcholinesterase (AChE) small molecule antagonists: enzyme-based qHTS assay (AID 1347397; calls by dose curve; also: nearly all actives have a fitted effect of over 55% in size); settings: Potency: AChE enzyme activity inhibition; outcome: AChE enzyme activity inhibition
Summary of the method: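 Recombinant human AChE (50 mU/mL) preincubated with compound 30 min at room temperature; acetylthiocholine plus DTNB then added, and thiocholine formation read colorimetrically after 10 min at room temperature. DMSO served as vehicle control.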

[13] = molecular target: Acetylcholinesterase (Homo sapiens) (UniProt P22303); assay: Acetylcholinesterase (AChE) small molecule antagonists: fluorescence cell-based qHTS assay (AID 1347398; calls by dose curve; also: nearly all actives have a fitted effect of over 50% in size; also: potency is read from the fitted curve at half-maximal effect); settings: Potency: AChE activity; outcome: AChE activity
Summary of the method: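 SH-SY5Y cells (2000/well), attached overnight, incubated with compound 30 min at 37 C. Acetylthiocholine plus Thiolite Green then added for 40 min at room temperature. Thiocholine fluorescence (Ex/Em 490/520 nm) reports cellular AChE activity.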

[14] = molecular target: Progesterone receptor (Homo sapiens) (UniProt P06401); assay: qHTS assay to identify small molecule antagonists of the progesterone receptor (PR) signaling pathway (AID 1346795; active = well fitted inhibition curve with a large enough effect in the signal ratio in the repeat runs, not every such curve was filed as active; the % refers to the signal ratio)
Summary of the method: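 Fluorescence intensity measured 2 hr after adding beta-lactamase FRET substrate to PR-UAS-bla HEK293T cells that had been co-treated 16 hr with compound and 1 nM R5020 (final concentration) in 2% charcoal-stripped FBS.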

[15] = molecular target: Thyrotropin-releasing hormone receptor (Homo sapiens) (UniProt P34981); assay: qHTS assay to identify small molecule antagonists of the thyrotropin-releasing hormone receptor (TRHR) signaling pathway (AID 1346877; active = well fitted inhibition curve with a large enough effect in the repeat runs, not every such curve was filed as active; also: series mostly up to about 51 µM)
Summary of the method: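 TRHR-expressing HEK293 cells were seeded, cultured 18 h at 37 °C, then loaded with calcium dye for 2 h. Compounds were pre-incubated 5 min at room temperature before 1 nM TRH (final) was added, and kinetic fluorescence was recorded for 3 min.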

[16] = molecular target: Thyrotropin-releasing hormone receptor (Homo sapiens) (UniProt P34981); assay: qHTS assay to identify small molecule agonists of the thyrotropin-releasing hormone receptor (TRHR) signaling pathway (AID 1346891; calls by dose curve; also: series mostly up to about 58 µM)
Summary of the method: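 Compounds were tested as agonists at 15 concentrations, in triplicate, on TRHR-Hek293 cells; calcium-sensitive dye fluorescence was recorded for 3 min following addition.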

[17] = molecular target: Nuclear receptor subfamily 1 group I member 2 (Rattus norvegicus) (UniProt Q9R1A7); assay: Rat pregnane X receptor (rPXR) activation by small molecules, qHTS assay (AID 1346983); settings: rPXR luciferase reporter cells, One-Glo luminescence, 24 h; stronger effect = higher value; also: nearly all actives have a fitted effect of over 20% in size
Summary of the method: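 Cell-based rPXR activation assay: rPXR cells, 2,000 per well, rested 5hr at 37 C, then exposed to compounds in DMSO for 24 hr at 37 C. Luciferase activity read by One-Glo luminescence after 30 min at room temperature.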

[18] = molecular target: Nuclear receptor subfamily 1 group I member 2 (Homo sapiens) (UniProt O75469); assay: CYP3A4 induction through human pregnane X receptor (PXR) by small molecules, qHTS assay (AID 1346984); also: nearly all actives have a fitted effect of over 40% in size
Summary of the method: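 DPX-2 cells (HepG2 co-transfected with PXR and CYP3A4 promoter-luciferase) treated with compounds 24 h at 37C; luciferin-IPA CYP3A4 substrate 3uM final added for 3 h, then One-Glo; luminescence read. qHTS format.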

[19] = molecular target: Nuclear receptor subfamily 1 group I member 2 (Homo sapiens) (UniProt O75469); assay: Human pregnane X receptor (PXR) activation by small molecules, qHTS assay (AID 1346985); also: nearly all actives have a fitted effect of over 40% in size
Summary of the method: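 DPX-2 cells (HepG2 co-transfected with a PXR response element and a CYP3A4-promoter luciferase construct) were seeded at 2,000 per well, rested 5 hr at 37C, then exposed to DMSO-dissolved compounds for 24 hr. Activation was read as luciferase luminescence.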

[20] = molecular target: Nuclear receptor subfamily 1 group I member 2 (Homo sapiens) (UniProt O75469); assay: Human pregnane X receptor (PXR) small molecule agonists, qHTS assay (AID 1346982); also: nearly all actives have a fitted effect of over 35% in size; also: potency is read from the fitted curve at half-maximal effect
Summary of the method: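 PXR-Luc HepG2 cells (CYP3A4 promoter-driven luciferase) were seeded in medium with 5% charcoal-stripped FBS, left 5 hr at 37 C, then exposed to compounds in DMSO for 24 hr. Luminescence was read after ONE-Glo addition.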
% is scaled to controls: 0 for no effect and ±100 for the full control effect.

Chain of Progesterone receptor (Homo sapiens) (P06401 whole entry, looked up): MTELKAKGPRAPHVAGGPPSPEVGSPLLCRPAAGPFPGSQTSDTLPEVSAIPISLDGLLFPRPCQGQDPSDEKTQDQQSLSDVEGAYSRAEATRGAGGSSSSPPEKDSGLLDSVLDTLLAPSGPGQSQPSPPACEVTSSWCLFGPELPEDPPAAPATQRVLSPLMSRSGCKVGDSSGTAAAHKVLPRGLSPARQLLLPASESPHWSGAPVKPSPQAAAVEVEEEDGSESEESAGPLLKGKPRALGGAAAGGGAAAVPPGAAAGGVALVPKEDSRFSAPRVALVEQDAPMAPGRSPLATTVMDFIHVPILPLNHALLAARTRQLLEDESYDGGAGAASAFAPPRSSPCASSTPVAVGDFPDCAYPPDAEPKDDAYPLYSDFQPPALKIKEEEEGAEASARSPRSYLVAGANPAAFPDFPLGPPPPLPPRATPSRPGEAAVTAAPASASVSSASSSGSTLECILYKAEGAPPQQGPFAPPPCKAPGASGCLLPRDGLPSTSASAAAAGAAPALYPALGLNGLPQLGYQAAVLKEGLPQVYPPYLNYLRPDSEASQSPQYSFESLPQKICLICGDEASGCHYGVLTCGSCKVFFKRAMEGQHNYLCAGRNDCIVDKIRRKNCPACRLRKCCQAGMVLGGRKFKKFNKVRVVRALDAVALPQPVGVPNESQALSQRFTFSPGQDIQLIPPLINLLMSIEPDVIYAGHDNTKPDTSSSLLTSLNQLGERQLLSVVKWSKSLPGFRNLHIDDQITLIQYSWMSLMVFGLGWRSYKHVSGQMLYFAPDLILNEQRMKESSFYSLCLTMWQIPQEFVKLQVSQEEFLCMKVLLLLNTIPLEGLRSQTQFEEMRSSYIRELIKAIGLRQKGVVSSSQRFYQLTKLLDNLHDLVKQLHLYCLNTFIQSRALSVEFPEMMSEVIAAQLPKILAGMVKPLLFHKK
Chain of Nuclear receptor subfamily 1 group I member 2 (Homo sapiens) (O75469 whole entry, looked up): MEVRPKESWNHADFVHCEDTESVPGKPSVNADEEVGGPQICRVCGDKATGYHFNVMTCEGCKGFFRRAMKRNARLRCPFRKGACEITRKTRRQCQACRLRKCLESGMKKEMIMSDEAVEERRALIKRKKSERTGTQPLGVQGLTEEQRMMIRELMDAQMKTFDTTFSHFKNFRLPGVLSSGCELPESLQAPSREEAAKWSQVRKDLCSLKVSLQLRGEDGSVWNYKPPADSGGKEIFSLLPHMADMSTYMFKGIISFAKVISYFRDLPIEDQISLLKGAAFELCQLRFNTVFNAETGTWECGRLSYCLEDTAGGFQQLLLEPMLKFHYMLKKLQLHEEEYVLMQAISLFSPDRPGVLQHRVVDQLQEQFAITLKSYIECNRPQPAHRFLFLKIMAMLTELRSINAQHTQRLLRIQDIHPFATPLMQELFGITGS
Chain of Thyrotropin-releasing hormone receptor (Homo sapiens) (P34981 whole entry, looked up): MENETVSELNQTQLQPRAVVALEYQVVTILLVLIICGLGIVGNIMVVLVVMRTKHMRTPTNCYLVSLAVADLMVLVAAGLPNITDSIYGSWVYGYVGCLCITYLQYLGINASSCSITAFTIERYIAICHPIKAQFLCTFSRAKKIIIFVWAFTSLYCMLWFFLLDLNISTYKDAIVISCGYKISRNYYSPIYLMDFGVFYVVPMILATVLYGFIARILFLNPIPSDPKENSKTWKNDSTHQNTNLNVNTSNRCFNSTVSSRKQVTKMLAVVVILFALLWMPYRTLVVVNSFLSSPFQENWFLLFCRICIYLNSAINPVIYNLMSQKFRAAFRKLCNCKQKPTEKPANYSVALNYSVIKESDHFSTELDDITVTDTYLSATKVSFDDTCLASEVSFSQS
Chain of Acetylcholinesterase (Homo sapiens) (P22303 whole entry, looked up): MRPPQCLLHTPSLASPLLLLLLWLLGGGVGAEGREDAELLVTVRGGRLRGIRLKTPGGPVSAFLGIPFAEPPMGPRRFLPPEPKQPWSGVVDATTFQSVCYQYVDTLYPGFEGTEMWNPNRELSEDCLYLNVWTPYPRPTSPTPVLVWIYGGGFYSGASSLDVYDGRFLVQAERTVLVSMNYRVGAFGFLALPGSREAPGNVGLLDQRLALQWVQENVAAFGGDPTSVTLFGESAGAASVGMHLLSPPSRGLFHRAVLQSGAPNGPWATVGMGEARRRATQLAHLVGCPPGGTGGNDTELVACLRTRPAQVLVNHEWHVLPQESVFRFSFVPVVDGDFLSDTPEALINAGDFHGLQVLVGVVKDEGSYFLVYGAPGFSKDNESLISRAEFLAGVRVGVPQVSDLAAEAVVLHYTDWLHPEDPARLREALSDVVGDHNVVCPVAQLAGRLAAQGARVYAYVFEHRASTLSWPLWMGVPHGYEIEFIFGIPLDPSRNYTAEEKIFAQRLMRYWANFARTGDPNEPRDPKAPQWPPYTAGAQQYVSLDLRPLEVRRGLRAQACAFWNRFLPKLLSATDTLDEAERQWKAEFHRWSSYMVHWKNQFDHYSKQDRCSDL
Chain of Nuclear receptor subfamily 1 group I member 2 (Rattus norvegicus) (Q9R1A7 whole entry, looked up): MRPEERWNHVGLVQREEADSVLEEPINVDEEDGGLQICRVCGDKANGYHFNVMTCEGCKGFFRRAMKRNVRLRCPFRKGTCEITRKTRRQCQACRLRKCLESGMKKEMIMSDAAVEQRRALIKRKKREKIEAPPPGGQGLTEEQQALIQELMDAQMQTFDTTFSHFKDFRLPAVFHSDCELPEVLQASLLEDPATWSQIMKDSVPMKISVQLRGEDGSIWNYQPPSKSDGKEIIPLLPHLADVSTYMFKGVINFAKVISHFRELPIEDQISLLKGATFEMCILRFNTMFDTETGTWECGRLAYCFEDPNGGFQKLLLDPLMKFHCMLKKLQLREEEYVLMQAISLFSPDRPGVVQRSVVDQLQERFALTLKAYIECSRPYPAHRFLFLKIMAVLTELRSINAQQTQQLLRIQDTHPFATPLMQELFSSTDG

FC(Cl)(Cl)C(F)(Cl)Cl
inactive: Potency [1] | Potency [2] | Potency [3] | Potency [4] | outcome [5] | Potency [6] | Potency [7] | Potency [8] | Potency [9] | Potency [10] | Potency [11] | Potency [12] | Potency [13]

CCCC1CCCCN1 (stereo unspecified)
inactive: Potency [14] | Potency [2] | Potency [4] | outcome [5] | Potency [15] | outcome [16] | Potency [6] | Potency [7] | Potency [8] | Potency [9] | Potency [10] | max activation [17] -2.95% | outcome [18] | Potency [19] | Potency [11] | Potency [12] | Potency [13]

N#CC(C#N)=Cc1ccc(O)c(O)c1
inactive: Potency [14] | Potency [2] | Potency [3] | Potency [4] | outcome [5] | Potency [15] | outcome [16] | Potency [6] | Potency [7] | Potency [9] | Potency [20] | Potency [11] | Potency [12] | Potency [13]

O=C=NC1CCCCC1
active: Potency [20] 9.71 µM
inactive: Potency [14] | Potency [2] | Potency [4] | outcome [5] | outcome [16] | Potency [6] | Potency [8] | Potency [9] | Potency [10] | Potency [11] | Potency [12] | Potency [13]

CCOP(=S)(S)OCC
inactive: Potency [1] | Potency [2] | Potency [3] | Potency [4] | outcome [5] | Potency [15] | outcome [16] | Potency [6] | Potency [7] | Potency [8] | Potency [10] | Potency [12]
active: Potency [11] 16.7 µM | Potency [13] 42.1 µM

CCNC(=O)NC(=O)/C(C#N)=N/OC
inactive: Potency [1] | Potency [2] | Potency [3] | Potency [4] | outcome [5] | Potency [15] | outcome [16] | Potency [6] | Potency [8] | Potency [9] | Potency [11] | Potency [12] | Potency [13]

CCOP(=S)(OCC)SCSc1cc(Cl)ccc1Cl
inactive: Potency [14] | Potency [2] | Potency [3] | Potency [4] | outcome [5] | Potency [15] | outcome [16] | Potency [6] | Potency [8] | Potency [9] | Potency [10] | Potency [20] | Potency [11] | Potency [12] | Potency [13]

Nc1cccc2ccccc12
inactive: Potency [1] | Potency [2] | Potency [3] | Potency [4] | outcome [5] | Potency [15] | outcome [16] | Potency [6] | Potency [7] | Potency [8] | Potency [9] | Potency [10] | Potency [11] | Potency [12] | Potency [13]
active: Potency [20] 48.9 µM and 61.1 µM

C=CCSSCC=C
inactive: Potency [14] | Potency [2] | Potency [3] | Potency [4] | outcome [5] | Potency [15] | outcome [16] | Potency [6] | Potency [7] | Potency [8] | Potency [9] | Potency [10] | Potency [20] | Potency [11] | Potency [12] | Potency [13]

Cc1nc2ccccc2c(=O)n1-c1ccccc1Cl
active: Potency [8] 26.7 µM | Potency [10] 26.7 µM | Potency [20] 21.2 µM
inactive: Potency [1] | Potency [2] | Potency [3] | Potency [4] | outcome [5] | Potency [15] | outcome [16] | Potency [7] | Potency [9] | Potency [11] | Potency [12] | Potency [13]

N#CC1(N=NC2(C#N)CCCCC2)CCCCC1
inactive: Potency [1] | Potency [2] | Potency [3] | Potency [4] | outcome [5] | Potency [15] | outcome [16] | Potency [6] | Potency [8] | Potency [9] | Potency [10] | Potency [11] | Potency [12] | Potency [13]

O=S(=O)(Cl)Cl
inactive: Potency [1] | Potency [2] | Potency [3] | Potency [4] | outcome [5] | Potency [15] | outcome [16] | Potency [6] | Potency [7] | Potency [8] | Potency [10] | Potency [20] | Potency [11] | Potency [12] | Potency [13]

NP(N)(=O)NC(=O)c1ccc(F)cc1
inactive: Potency [1] | Potency [2] | Potency [3] | Potency [4] | outcome [5] | Potency [15] | outcome [16] | Potency [6] | Potency [7] | Potency [8] | Potency [9] | Potency [20] | max activation [17] 0.566% | outcome [18] | Potency [19] | Potency [11] | Potency [12] | Potency [13]

CCOc1cccc(C2(N3CCN(c4ccccc4)CC3)CCC(C)CC2)c1 (stereo unspecified)
inactive: Potency [14] | Potency [2] | Potency [3] | Potency [4] | outcome [5] | outcome [16] | Potency [6] | Potency [8] | Potency [9] | Potency [10] | Potency [20] | outcome [11] | outcome [12] | outcome [13]

CCCCC#N
inactive: Potency [14] | Potency [1] | Potency [4] | outcome [5] | outcome [16] | Potency [6] | Potency [7] | Potency [8] | Potency [9] | Potency [11] | Potency [12] | Potency [13]

C=CC(=O)OCC
inactive: Potency [14] | Potency [1] | Potency [4] | outcome [5] | Potency [15] | outcome [16] | Potency [6] | Potency [8] | Potency [10] | Potency [11] | Potency [12] | Potency [13]

From PubChem BioAssay (Tox21)
